Shown are actives, neighbours in structure and some others; about 3.5% of the full set was active somewhere.
GPR151 ag: human GPR151 activation. activation, % at 11.2 µM. hit rate 1% among 650,000. Q8TDV0. PathHunter beta-arrestin GPR151 cells, luminescence. AID 1508602; in the data active means activation above about 4.9%;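 further: 0% = median of compound wells and 100% = cells with positive control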
Target sequence (Q8TDV0 whole entry, looked up): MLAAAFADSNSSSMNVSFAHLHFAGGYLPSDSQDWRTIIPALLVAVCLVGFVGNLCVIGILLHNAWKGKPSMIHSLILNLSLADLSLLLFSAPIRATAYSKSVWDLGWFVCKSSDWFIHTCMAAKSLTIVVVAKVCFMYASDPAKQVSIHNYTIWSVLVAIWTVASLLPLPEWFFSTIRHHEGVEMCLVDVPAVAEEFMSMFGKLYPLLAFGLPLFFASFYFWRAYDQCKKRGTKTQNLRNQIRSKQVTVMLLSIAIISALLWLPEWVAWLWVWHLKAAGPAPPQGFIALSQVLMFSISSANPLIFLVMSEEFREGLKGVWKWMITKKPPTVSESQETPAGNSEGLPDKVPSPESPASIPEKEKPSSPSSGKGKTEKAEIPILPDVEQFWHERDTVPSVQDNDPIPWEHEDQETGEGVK
MITF primary: blocks human microphthalmia-associated transcription factor; O75030; AlphaScreen MITF homodimerization, bead proximity signal; inhibition, % at 2.6 µM; hit rate 0.91% among 650,000; in the data active means inhibition above about 50%;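 further: 0% = vehicle wells with protein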
FBW7 activator: human FBW7 E3 ligase activation, primary screen; AlphaScreen FBW7–phospho-cyclin E peptide binding, activator screen; normalized activity (activation), % at 26.1 µM; hit rate 0.13% among 650,000; in the data active means normalized activity above about 1.9%;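 further: purified mutant Fbw7 with reduced substrate affinity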
TEAD-YAP inh: TEAD-YAP interaction inhibition; HEK-TIYL cells, TEAD-Gal4/YAP UAS-luciferase luminescence; inhibition, % at 9.12 µM; hit rate 1.4% among 640,000; AID 1259422; in the data active means inhibition above about 32%;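 further: 0% = median of test compound wells and 100% = reference inhibitor wells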
GPR151 conf act: confirmation of human GPR151 activators. shares compounds with GPR151 ag. activation, % at 11.2 µM. 6,700 tested, under 10 active. GPR151 PathHunter beta-arrestin cells, luminescence, 90 min; % of EA-reagent control over plate median;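 active means mean percent activation across replicates above the confirmation screen cutoff of 4.91%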
GPR119 counter: activates human GPR119 in a GPR151 counter-screen. shares compounds with GPR151 ag. GPR119 PathHunter beta-arrestin cells, luminescence, 90 min; 0 = compound-well median, 100 = enzyme-acceptor control. activation, % at 11.2 µM. hit rate 0.3% among 6,700. AID 1508611;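 active means mean percent activation in the counterscreen above 29.09%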;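 further: counterscreen on off-target GPR119 to flag nonselective hits from the GPR151 activator screen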
* = called active by the depositor; . = not tested or not shown; ! = a repeat was not active.

SMILES	GPR151 ag	MITF primary	FBW7 activator	TEAD-YAP inh	GPR151 conf act	GPR119 counter
COc1ccc(NC(=O)CN(C)C(=O)CCCOc2ccccc2)cc1	-0.8	-9.3	0.0	-0.5	.	.
Cc1ccc(CN2CCC(N(C)C(C)c3nccs3)CCC2=O)cc1 (configuration not stated)	5.2*	-0.7	-0.5	-4.0	0.6	14.3
O=C(NC1=NCCS1)c1sc2cc(F)ccc2c1Cl	7.4*	.	.	.	1.3	-5.3
O=C(NC1CCSC1=O)c1cccc(C(=O)NC2CCSC2=O)c1 (configuration not stated)	5.3*	-27.5	-0.3	-3.2	-0.5	-0.9
COc1cccc(CN2CCC(N3CCCCCC3)CC2)c1OC	-0.1	12.8	-0.2	6.5	.	.
COc1cc(NC(=O)Nc2nnc(N3CCCCC3)s2)cc(OC)c1	5.3*	-4.3	-0.1	-2.1	-0.9	-14.5
COc1ccc(/C=N/NC(=O)c2ccccc2O)cc1CN1C(=O)c2ccccc2C1=O	1.3	-10.4	0.2	-8.6	.	.
COCCN1CCN(Cc2nc(NCc3ccc(C)o3)c3ccccc3n2)CC1	10.6*	-5.0	-0.5	-9.7	0.1	22.8
OCc1ccc(-c2cnn3c(NCCc4cccnc4)ccnc23)cc1	-0.1	11.9	0.8	-5.0	.	.
COc1ccc(O)c(CN2CCCCC2)c1	-0.3	-3.9	-0.4	-8.9	.	.
O=C(COc1ccc2ccccc2c1)NNC(=O)c1ccc(Cl)cc1	0.3	4.1	-0.1	-3.6	.	.
CCOc1ccc(C(=O)NCCn2cc(SC(=N)N)c3ccccc32)cc1	5.0*	1.2	-0.1	10.3	0.1	-3.6
CCOC(=O)c1ccccc1NC(=O)CC(C)CC(=O)O (configuration not stated)	5.9*	5.0	0.1	-6.2	0.7	5.2
O=C(Cc1ccc2c(c1)OCO2)Nc1cc(Nc2ccccc2-c2nn[nH]n2)c(F)cn1	-0.1	-12.4	0.1	-9.1	.	.
Cc1onc(-c2c(F)cccc2Cl)c1C(=O)NC1CCS(=O)(=O)C1 (configuration not stated)	-1.0	9.3	0.0	2.2	.	.
COC(=O)c1c(NC(=S)N2CCN(S(C)(=O)=O)CC2)sc2c1CCCCCC2	6.7*	-5.2	-0.1	-6.9	0.4	-2.6
COc1cc2c(cc1NC(=O)C/C(C)=N/NC=O)oc1ccccc12	12.5*	14.9	0.1	-6.4	0.3	0.2
O=C(c1ccc(OCCN2CCCCC2)cc1)c1c(-c2ccc(O)cc2)sc2cc(O)ccc12	5.0*!	-11.1	-0.2	-11.9	-0.5	-10.4
O=C(NCCO)c1cccc(-c2cnc3c(NCC4CC4)nccn23)c1	-1.6	-5.0	-0.6	-43.9	.	.
O=C(CNS(=O)(=O)c1ccccc1)Nc1cccc(F)c1	6.0*	0.9	0.2	1.9	-0.3	-2.7
Cc1cccc(-c2nc(CS(=O)CC(=O)NC(C)c3ccccc3)c(C)o2)c1 (configuration not stated)	7.2*	14.5	0.2	3.1	-0.4	-0.9
Brc1cccc(CNCc2ccncc2)c1	13.2*	3.9	-0.1	12.2	0.5	-5.3
CC(C)C(=O)NCCc1nnc2n1CCN(Cc1cc3ccccc3o1)CC2	-0.3	7.9	-0.1	6.7	.	.
CN(C)N1C(N)=C(C#N)C(c2cccc(Cl)c2Cl)C2=C1CC(C)(C)CC2=O (configuration not stated)	1.0	10.3	-0.1	27.0	.	.
CC(C)CC(=O)N1CCC(n2nnc3ccccc3c2=O)CC1	6.0*	27.2	1.1	0.3	1.0	5.1
SMILES	GPR151 ag	MITF primary	FBW7 activator	TEAD-YAP inh	GPR151 conf act	GPR119 counter
COc1cc([N+](=O)[O-])c2nccnc2c1	1.8	-0.4	-0.7	1.1	.	.
CNS(=O)(=O)c1ccc(N/C=C(\C#N)c2nc3ccccc3o2)cc1	1.4	12.3	0.3	-29.9	.	.
CCN(CC)c1ccc(NC(=O)/C=C\C(=O)O)cc1	16.0*	34.0	-0.1	11.4	-0.7	-7.3
Cc1ccc(CCNC(=O)NCc2noc3ccccc23)cc1	-1.3	0.3	-0.1	-12.4	.	.
COc1ccccc1CNC(=O)c1oc2ccc(S(=O)(=O)N3CCOCC3)cc2c1C	-0.1	-0.3	0.0	-13.2	.	.
CN(NS(=O)(=O)c1ccc2ccccc2c1)c1ccccc1	7.6*	5.2	0.0	-0.2	0.5	1.4
COC(=O)c1sccc1NC(=S)Nc1ccc(OC)c(OC)c1	6.0*	-18.8	-0.1	-2.4	0.4	4.4
CC(=O)NNc1ccc(Br)cc1	0.5	2.1	0.3	1.3	.	.
COc1ccc(-c2noc(CN3CCC[C@H]3C(N)=O)n2)cc1	1.3	10.6	0.1	-4.0	.	.
CCOc1cc(C(Nc2ccccn2)c2ccc3cccnc3c2O)ccc1O (configuration not stated)	0.2	49.9	-1.1	-6.6	.	.
O=C(CSc1nnc(C2CCCCC2)o1)NCc1ccco1	-1.3	10.6	0.1	4.2	.	.
CC(=O)c1ccc(NC(=S)Nc2cc([N+](=O)[O-])ccc2C)cc1	6.3*	11.7	0.4	-1.7	-1.0	-8.4
O=C(Nc1cc(Oc2ccc(F)cc2F)cc([N+](=O)[O-])c1)c1oc(=O)c2ccccc2c1-c1ccccc1	5.5*	0.9	0.3	-8.0	-0.4	7.6
COc1cccc(OC)c1-c1[nH]nc2nc(-c3ccc(=O)[nH]c3)ccc12	6.7*	1.2	-0.2	7.4	-1.3	-4.2
CC(=O)Nc1nc(-c2ccc(C)cc2C)cs1	-0.5	4.3	-0.1	-14.5	.	.
O=c1cnn(-c2ccccc2)c(-c2ccccc2)c1	6.7*	1.8	0.0	-7.2	-0.4	-2.5
O=C1N[C@H](CO)C(=O)N2C[C@@H](NCc3nc(-c4ccc(F)cc4)cs3)C[C@@H]12	7.7*	-1.0	-0.2	10.5	0.5	9.7
O=C(CNC(=O)c1cccs1)OCc1c(F)cccc1Cl	0.7	3.2	0.1	-0.6	.	.
CCOc1cccc2cc(-c3cn4cc(C)ccc4n3)c(=O)oc12	10.5*	9.3	0.1	-36.0	-1.2	-17.1
O=C(Cc1ccc(F)cc1)NCCc1nnc2n1CCN(Cc1cc3ccccc3o1)CC2	5.1*	-2.2	-0.1	4.5	0.3	2.3
